This passage reports growth results from PubChem BioAssay (NCI).

About 83,000 compounds went through this panel and 20% of them were active in at least one assay; those are over-represented in the sample as a whole.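 A percent growth of 40 corresponds to 60% growth inhibition; 0 means no net growth; -100 means all cells died. Active threshold: below 10.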 Activity calls are given as the source filed them.

The subject of this assay is HL-60(TB) leukemia. In words: NCI-60 one-dose screen, 48 h (100 = growth as untreated, 0 = no growth, -100 = all killed). The following applies: 10 µM unless noted.
On to `C=C(C)[C@@H]1C[C@@H]2Cc3cc(Cl)ccc3N1O2`, for which the growth was -8.6% (active).

Consider `CCCCCCCCCCCCCCCCOc1ccc(C)cc1`, for which the growth was 134% (inactive). For `O=C(CCc1nc2sc3c(c2c(=O)[nH]1)CCC3)NCc1cn(-c2ccccc2)nc1-c1ccccc1` the value was 98.7% (inactive); for `COc1ccc(-c2nn(-c3cccc(Cl)c3)cc2-c2c(C#N)c(=O)n3[nH]c(-c4ccc(C)cc4)nc3c2C#N)cc1`, 61.7% (inactive). For `Oc1cccc2ccc(N/N=C/c3cc(CN4CCCCC4)c(O)c4ncccc34)nc12` the value was -12.1% (active); for `CCOC(=O)c1[nH]c2cc(Cl)ccc2c1[C@@H](C(=O)NC(C)(C)C)N(CC)C(=O)CCCCC#Cc1cccc2c1CN(C1CCC(=O)NC1=O)C2=O` (stereo not given in full), -7.29% (active); for `Cc1ccncc1C(N)=O`, -80.7% (active). For `O=C(CCCCCn1c2ccccc2c2c3c(c4c5ccccc5[nH]c4c21)C(=O)N(O)C3=O)N1CCOCC1` the value was 44.6% (inactive); for `Nc1nc(N)c2c(ccc3nccc32)[nH]1`, 16.5% (inactive); for `Cc1noc(C)c1-c1cc(O)cc(C(O)c2ccccc2)c1` (stereo not given), 10% (inactive). For `O=C(/C=C\c1ccc(NCc2ccc(C(=O)O)cc2)cc1)CCl`, the growth is 97.7% (inactive).

As to `C[n+]1ccccc1/C=C/c1ccc2cccc(O)c2n1`, the growth is 79.2% (inactive). For `O=C(CSc1nnc(-c2cc(-c3ccc(Cl)cc3)nc3ccccc23)n1-c1ccccc1)Nc1ccc(Cl)cc1` the value was 85.8% (inactive). With `Cc1cc(=O)n(-c2ccc(F)cc2)[nH]1`, the growth was 101% (inactive). For `CCOC(=O)C(Cc1ccccc1)n1c(O)c(/C=N/c2ncc(Cc3ccc(Cl)cc3Cl)s2)sc1=S` (stereo not given) the value was -35.2% (active); for `CC1(Cc2ccccc2)CC2=C(C(=O)O1)C(c1ccccc1)NC(=O)N2` (stereo not given), -25.1% (active). For `N#CCc1ccc([N+](=O)[O-])cc1` the value was 53.1% (inactive); for `CCN(CC)CCCC(Nc1c2ccc(Cl)cc2nc2ccc(OC)cc12)c1ccc(F)cc1` (stereo not given), -37.5% (active); for `O=c1cc(C(F)(F)F)[nH]c(=S)[nH]1`, 94.1% (inactive). For `CCC(CC)n1c(C)cc(=O)n1C(CC)CC` the value was 88% (inactive). As for `COc1ccc(-c2nn(-c3cccc(NC(=O)c4cccc(C(F)(F)F)c4)c3)cc2-c2ccncc2)cc1Cl`, the growth was 4.23% (active). In the case of `Cc1ccc(C2CC(c3cccs3)=NN2c2ccc(S(N)(=O)=O)cc2)s1` (stereo not given), the growth was 88.4% (inactive). For `CCCC1C(C(=O)OCC)=C(N)Oc2cc(O)ccc21` (stereo not given), the growth was 102% (inactive). For `CCOC(=O)c1cc(C(=O)c2ccc(OC)cc2)n2ccc(/C=C/c3cc[n+](CC(=O)c4ccc(OC)cc4)cc3)cc12` the value was 0.722% (active). Consider `O=C(CCn1cnc2c(cc(-c3ccccc3)n2-c2ccccc2)c1=O)Nc1ccc(F)cc1`, for which the growth was 86.6% (inactive). For `COc1ccc(C(=O)c2cc3c(N)c(C(=O)Nc4ccc(Br)cc4)sc3nc2C)cc1` the value was 80.2% (inactive); for `COc1cccc(/C=C/C(=O)c2c(C)nc3ccccc3c2/C=C/c2ccc(C)cc2)c1OC`, 36% (inactive); for `CCOC(=O)CNC`, 97.3% (inactive). For `Cc1ccc2c(c1)c(Sc1ccc(C(=O)NO)cc1)c1n2CN(C)CC1` the value was 21.4% (inactive). For `COc1ccc(/C=C(\C#N)n2nnc3cc(F)c(F)cc32)c(OC)c1OC` the value was 10.4% (inactive).

On to `CCCCC1CCCC12NC(=O)NC2=O` (stereo not given), for which the growth was 84.6% (inactive). To `CC(C)(C)OC(=O)N1CCN(CCn2cc(C(F)(F)F)c3c(Cl)ncnc32)CC1` belongs 16.4% (inactive). As for `COc1ccc(-n2cc(COc3ccc4c5ccnc(C)c5n(CC(C)C)c4c3)nn2)cc1`, the growth is -10.6% (active).

As for `CCOC(=O)c1c2c(n3ccc(NC(=O)CCN(CC)CC)cc13)C(=O)c1ncccc1C2=O`, the growth was -48.5% (active).

For the compound `CCOC(CNC(=O)c1cccc([N+](=O)[O-])c1)OCC`, the growth is 105% (inactive).

For the compound `N#CSCC1CC(O)(c2ccccc2)C(c2ccccc2)C(c2ccc(Cl)cc2)O1` (stereo not given), the growth is -1.83% (active). For `C=CCOc1ccc(/C(O)=C2\C(=O)C(=O)N(c3nccs3)C2c2ccccc2F)cc1` (stereo not given) the value was 81.1% (inactive). To `CCN1CCN(c2ccc(Nc3ncc4ccc5ncn(C(C)C)c5c4n3)nc2)CC1` belongs -36.3% (active). Consider `C[C@@H]1C[C@@H]([C@@H](CC2CC(=O)NC(=O)C2)OC(=O)CC(=O)c2ccccc2)C(=O)[C@@H](C)C1`, for which the growth is 13% (inactive). Regarding `COc1cc(OC)cc(C(=O)Nc2cnc(Nc3ccc(N4CCOCC4)nc3)nc2Oc2ccc(C(F)(F)F)cc2)c1`, the growth was 94.7% (inactive).
